MLLE-PAM2 inh: inhibitors of microRNA-mediated deadenylation, human PABP1 MLLE binding. P11940. GST-MLLE / FITC-PAM2 fluorescence polarization. inhibition, % at 20 µM. 0.36% of 360,000 active; in the data active = inhibition above about 35%, passing the limit was not always enough;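 also: plate controls were DMSO wells with GST-MLLE for no effect and wells lacking GST-MLLE protein for full effect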
CendR NRP1 mod: alters CendR peptide binding to human NRP-1 | O14786 | FAM-RPARPAR peptide binding to NRP-1, fluorescence polarization | inhibition, % at 25 µM | 0.85% of 360,000 active | AID 602438;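 active = inhibition or corrected inhibition above about 18%, plus a signal ratio from 0.5 to 1.5, limit read from the data, passing the limit was not always enough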
Target sequence (O14786 whole entry, looked up): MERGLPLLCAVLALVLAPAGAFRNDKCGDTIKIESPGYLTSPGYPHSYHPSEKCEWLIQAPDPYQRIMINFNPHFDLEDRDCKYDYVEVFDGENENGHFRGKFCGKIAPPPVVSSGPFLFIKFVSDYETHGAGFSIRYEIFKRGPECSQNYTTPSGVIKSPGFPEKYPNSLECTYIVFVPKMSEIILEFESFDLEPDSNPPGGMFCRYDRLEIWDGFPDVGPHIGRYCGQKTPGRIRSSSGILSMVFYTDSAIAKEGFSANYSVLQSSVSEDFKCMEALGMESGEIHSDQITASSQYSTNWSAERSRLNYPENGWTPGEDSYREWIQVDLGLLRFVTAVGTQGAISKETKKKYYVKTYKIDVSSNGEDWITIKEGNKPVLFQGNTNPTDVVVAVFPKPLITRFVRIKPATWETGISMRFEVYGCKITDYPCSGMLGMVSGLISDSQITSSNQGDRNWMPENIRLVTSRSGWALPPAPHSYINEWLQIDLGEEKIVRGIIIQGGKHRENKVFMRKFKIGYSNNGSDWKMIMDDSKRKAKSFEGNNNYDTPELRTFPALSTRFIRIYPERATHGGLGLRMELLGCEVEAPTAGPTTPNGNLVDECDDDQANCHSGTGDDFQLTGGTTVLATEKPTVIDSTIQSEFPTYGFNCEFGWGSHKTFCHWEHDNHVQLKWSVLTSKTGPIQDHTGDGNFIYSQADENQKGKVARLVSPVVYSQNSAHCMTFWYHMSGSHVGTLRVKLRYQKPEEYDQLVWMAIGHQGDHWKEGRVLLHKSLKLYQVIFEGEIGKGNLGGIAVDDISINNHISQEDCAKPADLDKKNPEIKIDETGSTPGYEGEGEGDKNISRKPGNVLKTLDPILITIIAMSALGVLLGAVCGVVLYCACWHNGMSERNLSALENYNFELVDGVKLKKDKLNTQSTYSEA
eIF4H FP inh: inhibitors of RNA binding by human eIF4H | Q15056 | AID 2012 | eIF4H fluorescence polarization binding assay | 0.94% of 290,000 active | inhibition, % at 35 µM;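 also: calls also rest on retests at 20 µM and on dose response follow-up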
PABP polyA inh: blocks human PABP binding to poly(A) RNA; P11940; fluorescence polarization; inhibition, % at 35 µM; 1% of 290,000 active; AID 2014;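 also: calls also rest on retests at 20 µM and on dose response follow-up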
Numbers without * were called inactive. A selection: hits, their analogues and other compounds. The true share with any hit is near 2.1%. Unless noted, no rule for the calls is given here.

Screening CCCCC/C=C/C1=CC(=O)C[C@H](c2ccc(OC)c(OC)c2)C1 returned MLLE-PAM2 inh 10.9 and CendR NRP1 mod -1.1.
`CC(=NO)c1cc(Br)c2cccc3c2c1CC3` gave MLLE-PAM2 inh -4.6 and CendR NRP1 mod -15.0.
`O=C(O)CCCN1C(=O)/C(=C\c2ccco2)SC1=S` gave MLLE-PAM2 inh 25.6, CendR NRP1 mod -55.2, eIF4H FP inh 99.9* and PABP polyA inh 95.9*.
`COc1cccc(C(=O)NC2=NCCS2)c1OC` gave MLLE-PAM2 inh 40.0*, CendR NRP1 mod 7.4, eIF4H FP inh -8.7 and PABP polyA inh 1.9.
CN(C)CCNc1oc(COc2ccc(Cl)cc2Cl)nc1C#N was read as MLLE-PAM2 inh 15.2, CendR NRP1 mod -6.9, eIF4H FP inh 30.0 and PABP polyA inh 62.3*.
Cc1cccc(Nc2nc(N)nc(CCl)n2)c1C was read as MLLE-PAM2 inh 3.9, CendR NRP1 mod 10.4, eIF4H FP inh -1.4 and PABP polyA inh 9.7.
O=C(CSc1ccc(-c2cccnc2)nn1)c1ccc([N+](=O)[O-])cc1 was read as MLLE-PAM2 inh 44.5*, CendR NRP1 mod 8.5, eIF4H FP inh 0.7 and PABP polyA inh -1.7.
CCOC(=O)[C@H]1[C@H]2COc3ccc(Br)cc3[C@@H]2N2C(=O)CN(Cc3ccc(C)cc3)C(=O)[C@@]12C was read as MLLE-PAM2 inh -7.3 and CendR NRP1 mod -10.4.
Screening O=C(c1ccc(-c2cccc(C(F)(F)F)c2)o1)N1CCCC(C(F)(F)F)C1 (stereo unspecified) returned MLLE-PAM2 inh 8.9 and CendR NRP1 mod 21.5*.
Screening COc1ccc(CP(=O)(c2ccccc2)c2ccccc2)cc1 returned MLLE-PAM2 inh 0.8, CendR NRP1 mod -11.4, eIF4H FP inh -0.9 and PABP polyA inh 1.1.
Screening Cc1ccccc1CN1[C@@H](Cc2ccccc2)COCCS1(=O)=O returned MLLE-PAM2 inh -13.0 and CendR NRP1 mod 25.6*.
`O=C(CCCN1C(=O)/C(=C/c2ccco2)SC1=S)Nc1ccccc1C(=O)O` gave MLLE-PAM2 inh 7.5, CendR NRP1 mod -115.8, eIF4H FP inh 100.2* and PABP polyA inh 84.3*.
`Cn1c(=O)[nH]c(=O)c2c1nc(N1CCCCC1)n2CC(O)COc1ccccc1` (stereo unspecified) gave MLLE-PAM2 inh -2.3, CendR NRP1 mod 7.4, eIF4H FP inh -13.0 and PABP polyA inh 5.8.
`COc1ccc(/C(O)=C2/C(=O)C(=O)N(CC3CCCO3)C2c2ccc(O)c(OC)c2)cc1` (stereo unspecified) gave MLLE-PAM2 inh 17.0, CendR NRP1 mod 2.3, eIF4H FP inh active and PABP polyA inh 76.0*.
O=[N+]([O-])c1ccc2c(c1)-c1ccccc1C2O (stereo unspecified) was read as MLLE-PAM2 inh 0.5 and CendR NRP1 mod 1.5.
Cc1ccc(N2CSC3=C(C#N)C(c4cccs4)CC(=O)N3C2)cc1 (stereo unspecified) was read as MLLE-PAM2 inh -30.2, CendR NRP1 mod -74.0, eIF4H FP inh 61.0* and PABP polyA inh 81.5*.
Screening O=C1OC(N2C(=O)CC[C@H]2C(=O)NCC2CCCO2)c2ccccc21 (stereo partly specified) returned MLLE-PAM2 inh -0.8, CendR NRP1 mod 21.7*, eIF4H FP inh 4.0 and PABP polyA inh 4.6.
Cn1c(N)c(C(=O)COC(=O)/C=C/c2ccc(F)cc2)c(=O)n(C)c1=O was read as MLLE-PAM2 inh -3.8 and CendR NRP1 mod 6.2.
For COc1ncnc2c1ncn2CCCNCc1ccc(C)o1 the results were MLLE-PAM2 inh 4.3 and CendR NRP1 mod -2.0.
CC(C)Oc1ccc(C(=O)NC2=NCCS2)cc1 was read as MLLE-PAM2 inh 39.7*, CendR NRP1 mod -9.1, eIF4H FP inh -3.3 and PABP polyA inh 8.5.
Cc1cc(C)c(NC(=O)CN2CCN(c3ccccn3)CC2)c(C)c1 was read as MLLE-PAM2 inh 1.8, CendR NRP1 mod -9.9, eIF4H FP inh -2.5 and PABP polyA inh -3.9.
Screening COc1ccc(C(=O)NNC(=S)NC(=O)c2cccs2)cc1 returned MLLE-PAM2 inh 18.9, CendR NRP1 mod 1.5, eIF4H FP inh 11.9 and PABP polyA inh 2.0.
Screening O=C(COc1ccc(Cl)cc1Br)N1CCN(c2ccccc2)CC1 returned MLLE-PAM2 inh 4.7, CendR NRP1 mod 33.9*, eIF4H FP inh 3.8 and PABP polyA inh -0.3.
CCN1C[C@@H]2[C@@H]3C(=O)N(Cc4ccccc4)C(=O)[C@@H]3[C@](Cc3ccccc3)(C1=O)N2C(=O)c1ccc(C(C)(C)C)cc1 was read as MLLE-PAM2 inh -4.2 and CendR NRP1 mod 6.3.
C/C(=N\NC(=O)C(N)=O)c1cccc([N+](=O)[O-])c1 was read as MLLE-PAM2 inh -7.3, CendR NRP1 mod 9.8, eIF4H FP inh 43.4 and PABP polyA inh -8.9.
`O=C(O)c1ccccc1C(=O)c1ccc2oc(=O)[nH]c2c1` gave MLLE-PAM2 inh 2.2 and CendR NRP1 mod -26.1.
`CC(/C=N\NC(=O)CN1CCN(Cc2ccccc2)CC1)=C\c1ccco1` gave MLLE-PAM2 inh 11.5, CendR NRP1 mod -6.9, eIF4H FP inh inconclusive and PABP polyA inh active.
`NS(=O)(=O)c1ccc(N/N=C/c2ccc(O)c(O)c2O)c([N+](=O)[O-])c1` gave MLLE-PAM2 inh 42.4*, CendR NRP1 mod 21.0, eIF4H FP inh 95.8* and PABP polyA inh 49.1.
`COc1cc(OC)cc(C(=O)Nc2ncc3c(n2)CC(C)CC3=O)c1` (stereo unspecified) gave MLLE-PAM2 inh 1.6, CendR NRP1 mod 34.8*, eIF4H FP inh -0.8 and PABP polyA inh -5.7.
Screening CC(C)(C)CC(=O)Nc1ccc(C(N)=O)cc1 returned MLLE-PAM2 inh -5.8, CendR NRP1 mod 26.5*, eIF4H FP inh 3.1 and PABP polyA inh -2.9.
Screening CCCc1c(C(=O)N/N=C(\C)c2ccccn2)nnn1-c1nonc1N returned MLLE-PAM2 inh 0.8 and CendR NRP1 mod -3.1.
Screening CC(Sc1ccc(Cl)cc1)C(=O)N(C)CC(=O)Nc1ccc(N2CCOCC2)cc1 (stereo unspecified) returned MLLE-PAM2 inh 8.1 and CendR NRP1 mod -4.5.
`COc1cc(C(=O)NC2=NCCS2)cc(OC)c1OC` gave MLLE-PAM2 inh 2.6, CendR NRP1 mod 10.6, eIF4H FP inh -6.3 and PABP polyA inh 0.7.
For Cc1occc1C(=O)NC(C)CCc1ccccc1 (stereo unspecified) the results were MLLE-PAM2 inh -4.0, CendR NRP1 mod 24.5*, eIF4H FP inh 2.8 and PABP polyA inh 2.9.
Cc1ccc(S(=O)(=O)N2c3ccccc3CC2C)cc1 (stereo unspecified) was read as MLLE-PAM2 inh -0.2, CendR NRP1 mod -5.3, eIF4H FP inh -2.0 and PABP polyA inh -6.2.

Screens deposited in PubChem by Sanford-Burnham Center for Chemical Genomics.
